Experimental findings from PubChem BioAssay (Tox21) are described below.

Assay [1] is described as follows: qHTS assay for small molecule agonists of the p53 signaling pathway (AID 651631; calls by dose curve; further: nearly all actives have a fitted effect of over 15% in size; further: potency means the concentration at half of the fitted maximal effect). A digest of the protocol: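 Readout was fluorescence from the LiveBLAzer FRET substrate, applied for 2 h at room temperature after 16 h compound exposure at 37 °C. Cells were the p53RE-bla HCT-116 line, with beta-lactamase driven by p53 response elements.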
(In general: Quantitative high-throughput screening tests each substance at several concentrations.)

Assay [2] can be described thus: qHTS assay for small molecules that induce genotoxicity in human embryonic kidney cells expressing luciferase-tagged ATAD5 (AID 651632). Further: nearly all actives have a fitted effect of over 15% in size. Further: potency means the concentration at half of the fitted maximal effect. A digest of the protocol: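 DMSO vehicle served as the control. HEK293T reporter cells, 16 hr at 37C, then 30 min Amplite at room temperature; ATAD5 induction is measured as luciferase activity.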
Assay [3] in a line: qHTS assay for small molecule agonists of the p53 signaling pathway - cell viability (AID 651633; calls by dose curve; further: nearly all actives have a fitted effect of over 30% in size; further: potency means the concentration at half of the fitted maximal effect). Summed up:
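p53RE-bla cells were treated with compound for 16 hours at 37 C. Cytotoxicity was then measured as CellTiter-Glo luminescence after 30 min at room temperature.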

Assay [4] in a line: qHTS assay for small molecules that induce genotoxicity in human embryonic kidney cells expressing luciferase-tagged ATAD5 - cell viability (AID 651634; calls by dose curve; further: nearly all actives have a fitted effect of over 25% in size; further: potency means the concentration at half of the fitted maximal effect). Summed up:
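Here HEK293T cells with the ATAD5 luciferase reporter are incubated with test compounds for 15.5 hr, and cytotoxicity is then gauged by measuring protease activity in live cells using fluorescence.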

The nature of assay [5]: qHTS assay for small molecule disruptors of the mitochondrial membrane potential - cell viability (AID 720634; calls by dose curve; further: nearly all actives have a fitted effect of over 20% in size; further: potency means the concentration at half of the fitted maximal effect). A digest of the protocol: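 Viability of HepG2 cells is scored from ATP content by luminescence; cells are exposed to compound for 1 hr at 37 C and 5% CO2, then dosed with m-MPI dye before the CellTiter-Glo reagent.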
Assay [6] in a line: qHTS assay for small molecule disruptors of the mitochondrial membrane potential (AID 720635). Further: potency means the concentration at half of the fitted maximal effect. A digest of the protocol:
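HepG2 cells exposed to compound 1 hr at 37C, then Mito-MPS dye 30 min. Ratio read of aggregate (540/590 nm) versus monomer (490/535 nm) fluorescence.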

The nature of assay [7]: qHTS assay to test for compound auto fluorescence at 590 nm (red) in HepG2 cells (AID 720674). Further: potency means the concentration at half of the fitted maximal effect. Summed up:
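Fluorescence at 590 nm emission following 540 nm excitation was recorded from HepG2 wells one hour after compound transfer, with DMSO-only wells as vehicle and Rose Bengal sodium equivalency as the scale.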

Assay [8] in a line: qHTS assay to test for compound auto fluorescence at 535 nm (green) in HepG2 cells (AID 720675).
A short description of assay [9]: qHTS assay to test for compound auto fluorescence at 460 nm (blue) in HEK293 cells (AID 720678). Summed up:
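Measured: blue fluorescence (Ex 405/Em 460 nm) of compound-treated HEK293 cells, incubated overnight at 37C with 5% CO2 and scaled to triamterene equivalents.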

Assay [10] is described as follows: qHTS assay to test for compound auto fluorescence at 590 nm (red) in HEK293 cells (AID 720679). Further: potency means the concentration at half of the fitted maximal effect. A digest of the protocol: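 Using HEK293 cells at 2,000 per well, the screen added 23 nL of each compound after cell attachment and incubated overnight (37C, 5% CO2). The plate reader then captured red-label fluorescence, Ex/Em 540/590nm.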

Structures are written as SMILES. Where “and” joins values, the source holds several entries; their conditions need not be identical. Identical values can stand only once. Unmarked numbers belong to inactive results. Inconclusive results are not listed. Calls of active or inactive are those of the source. Unless noted, the call rests on the fitted dose curve; in most records, active means well fitted curve in the direction sought with a large enough effect in the repeat runs; inconclusive means weak or mixed curves; inactive means no such curve, though single readings can be large; an effect the other way counts as inactive or inconclusive.
On the % scale 0 is the no-effect control and ±100 the full control effect; tags describe the fitted curve by direction and shape or compound fluorescence and quenching.

As to `Oc1ccc(Cl)cc1Sc1cc(Cl)ccc1O`, the Potency in [1] is 29.8 µM (active); in assay [3] it was 26.6 µM (active) and 54.4 µM (active); in [4] it was 19.3 µM (active); in [5] it was 9.44 µM (active) and 13.7 µM (active); in assay [6], 2.11 µM (active) and 1.53 µM (active). Further, the Potency entry in [2], in [7], in assay [8], in [9] and in [10] was “inactive” each time.

As to `NC(=O)NS(=O)(=O)c1ccc(N)cc1`, the Potency result in [1], in [2], in assay [3], in assay [4], in assay [5] and in assay [7] was “inactive” throughout. The Potency result in assay [8], in assay [9] and in [10] was “inactive” each time.

With `O=C(O)c1c(Cl)cccc1Cl`, the Potency entry in [1], in [2], in assay [3], in [4], in assay [5] and in [7] was “inactive” each time. Moreover, the Potency entry in assay [8], in assay [9] and in assay [10] was “inactive” throughout.

For `O=C(O)c1ccc(Cl)c(Cl)c1`, the Potency entry in assay [1], in assay [2], in assay [3], in assay [4], in assay [5] and in assay [7] was “inactive” in each case. For the same compound, the Potency entry in assay [8], in assay [9] and in [10] was “inactive” in each case.

Consider `CCCC1O[C@@H]2C[C@H]3[C@@H]4CCC5=CC(=O)C=C[C@]5(C)[C@H]4[C@@H](O)C[C@]3(C)[C@]2(C(=O)CO)O1` (stereo partly drawn), for which the Potency entry in assay [1], in assay [2], in [3], in assay [4], in [5] and in assay [6] was “inactive” in each case. For the same compound, the Potency entry in assay [7], in assay [8], in assay [9] and in assay [10] was “inactive” in each case.

On to `COc1cc(/C=C/C(=O)O[C@H]2CC[C@]34C[C@]35CC[C@]3(C)[C@@H]([C@H](C)CCC=C(C)C)CC[C@@]3(C)[C@@H]5CC[C@H]4C2(C)C)ccc1O`, for which the Potency in assay [1] and in assay [2] was 7.5 µM (active) each time. For the same compound, the Potency entry in assay [3], in [4], in assay [5], in assay [7], in assay [8] and in assay [9] was “inactive” in each case. Also, the Potency result in [10] is “inactive”.

Turning to `Cc1cccc(S(=O)(=O)O)c1C`, the Potency entry in assay [1], in assay [2], in [3], in assay [4], in assay [5] and in assay [7] was “inactive” in each case. Moreover, the Potency entry in assay [8], in assay [9] and in assay [10] was “inactive” throughout.

In the case of `CCCC/C=C/CCCCO`, the Potency entry in assay [1], in assay [2], in assay [3], in [4], in assay [5] and in assay [7] was “inactive” throughout. Also, the Potency result in [8], in assay [9] and in assay [10] was “inactive” in each case.

Consider `CCN1/C(=C/C=C/c2sc3ccccc3[n+]2CC)Sc2ccccc21`, for which the Potency was 15 µM (active) in [1]; 16.8 µM (active) in assay [3]; 10.6 µM (active) in assay [4]; 12.6 µM (active) in assay [7]; 11.2 µM [fluorescent] (active) in [10]. The Potency entry in [2], in assay [5], in assay [8] and in [9] was “inactive” each time.

Take `Clc1ccc2cc3ccccc3cc2c1`: the Potency in assay [1] is 54.4 µM (active). For the same compound, the Potency entry in assay [2], in [3], in [4], in assay [5], in assay [7] and in assay [8] was “inactive” throughout. Moreover, the Potency entry in [9] and in assay [10] was “inactive” each time.

On to `CC(=O)SC[C@@H](Cc1ccccc1)C(=O)NCC(=O)OCc1ccccc1`, for which the Potency entry in assay [1], in assay [2], in assay [3], in assay [4], in assay [5] and in [6] was “inactive” each time. Further, the fluorescence, relative to Rose Bengal in assay [7] is 0.374% [at 18.6 µM]. Also, the fluorescence, % of fluorescein control in [8] is 0.0221% [at 18.6 µM]. Also, the fluorescence, % of triamterene in assay [9] was -0.317% [at 18.6 µM]. Besides, the fluorescence, % of fluorescent control in [10] is -1.15% [at 18.6 µM].

For the compound `ON=C1CCCC1`, the Potency result in assay [1], in assay [2], in [3], in assay [4], in assay [5] and in assay [6] was “inactive” throughout. Moreover, the Potency result in assay [7], in assay [8], in assay [9] and in [10] was “inactive” in each case.

On to `CCN(C(=O)c1cc(C)cc(OC[C@H](C)Nc2ccncc2)c1)C(C)C`, for which the Potency result in assay [1], in [2], in assay [3], in assay [4], in [5] and in assay [7] was “inactive” throughout. Further, the Potency result in [8], in [9] and in assay [10] was “inactive” each time.

Turning to `Cc1c(C)c2c(c(C)c1O)CCC(C)(COc1ccc(CC3SC(=O)NC3=O)cc1)O2` (stereo not drawn), the Potency in assay [1] was 29.8 µM (active) and 54.5 µM (active); in assay [3], 29.8 µM (active) and 61.1 µM (active); in assay [6] it was 9.44 µM (active) and 10.9 µM (active). Further, the Potency result in assay [2], in assay [4], in assay [5], in assay [7], in assay [8] and in [9] was “inactive” throughout. Besides, the Potency result in [10] was “inactive”.

On to `Cc1[nH]cnc1C[C@H]1CCc2c(C)c3ccccc3n2C1=O`, for which the Potency result in assay [1], in [2], in assay [3], in [4], in assay [5] and in assay [7] was “inactive” each time. The Potency result in assay [8], in assay [9] and in assay [10] was “inactive” throughout.

In the case of `O=C1c2ccccc2Cc2ccccc21`, the Potency entry in assay [1], in assay [2], in [3], in assay [4], in assay [5] and in assay [7] was “inactive” throughout. The Potency result in [8], in assay [9] and in assay [10] was “inactive” throughout. Moreover, the Potency in assay [6] was 12.3 µM (active).

As to `N/C(=N\N=C\c1ccc(Cl)cc1)N/N=C/c1ccc(Cl)cc1`, the Potency in [1] and in [3] was 26.6 µM (active) in each case. Also, the Potency entry in assay [2], in [4], in [5], in [7], in [8] and in [9] was “inactive” each time. Further, the Potency entry in [10] is “inactive”.

`CC(C)(C)C(=O)OCOC(=O)[C@@H]1N2C(=O)[C@@H](NC(=O)[C@H](N)c3ccccc3)[C@H]2SC1(C)C`: the Potency entry in assay [1], in assay [2], in [3], in assay [4], in [5] and in assay [6] was “inactive” throughout. Also, the fluorescence, relative to Rose Bengal in [7] is 0.612% [at 18.6 µM]. Further, in [8], the fluorescence, % of fluorescein control is -0.113% [at 18.6 µM]. In addition, the fluorescence, % of triamterene in [9] was 0.0033% [at 18.6 µM]. Also, the fluorescence, % of fluorescent control in assay [10] is 0.201% [at 18.6 µM].

With `COc1cc(-c2ccc(N=C=O)c(OC)c2)ccc1N=C=O`, the Potency entry in assay [1], in assay [2], in assay [3], in assay [4], in assay [5] and in assay [7] was “inactive” throughout. Moreover, the Potency entry in assay [8], in assay [9] and in assay [10] was “inactive” each time.
